Measurements taken from PubChem BioAssay (NCI).
Values joined by “and” are separate entries in the source; they are usually repeats but may differ in a detail not shown here. Equal values may be shown once. This is part of a sample that, as a whole, favours compounds with a hit. Of some 83,000 tested, about 20% had one in any assay.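 Treatment: one concentration, 48 hours, 96-well format. Scoring: percent growth, with anything below 10 considered active.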 Active and inactive are the calls of the source.

Columns and labels:
Experiment in all cases: NCI-60 one-dose screen, 48 h (100 = growth as untreated, 0 = no growth, -100 = all killed)
NCI-H23 lung = conditions: 10 µM
NCI-H226 lung = conditions: 10 µM
NCI-H322M lung = conditions: 10 µM
HOP-62 NSCLC = conditions: 10 µM
NCI-H460 lung = conditions: 10 µM
HOP-92 NSCLC = conditions: 10 µM
NCI-H522 lung = conditions: 10 µM unless noted
A549/ATCC NSCLC = conditions: 10 µM
786-0 renal = conditions: 10 µM
COLO 205 colon = conditions: 10 µM
DU-145 prostate = conditions: 10 µM unless noted
K-562 leukemia = conditions: 10 µM
MALME-3M melanoma = conditions: 10 µM
MDA-MB-231 breast = conditions: 10 µM
RXF 393 renal = conditions: 10 µM unless noted
SF-268 CNS = conditions: 10 µM
SF-295 CNS = conditions: 10 µM
SF-539 CNS = conditions: 10 µM
UACC-257 melanoma = conditions: 10 µM
M14 melanoma = conditions: 10 µM

Compound	growth (NCI-H23 lung)	growth (NCI-H226 lung)	growth (NCI-H322M lung)	growth (HOP-62 NSCLC)	growth (NCI-H460 lung)	growth (HOP-92 NSCLC)	growth (NCI-H522 lung)	growth (A549/ATCC NSCLC)	growth (786-0 renal)	growth (COLO 205 colon)	growth (DU-145 prostate)	growth (K-562 leukemia)	growth (MALME-3M melanoma)	growth (MDA-MB-231 breast)	growth (RXF 393 renal)	growth (SF-268 CNS)	growth (SF-295 CNS)	growth (SF-539 CNS)	growth (UACC-257 melanoma)	growth (M14 melanoma)
NC1=C(Cl)C(=O)c2ccccc2C1=O	40.7% (inactive)	103% (inactive)	98.6% (inactive)	62.4% (inactive)	25.3% (inactive)	96.8% (inactive)	73.6% (inactive)	45% (inactive)	106% (inactive)	95.2% (inactive)	27.1% (inactive)	57% (inactive)	-26.3% (active)	72.1% (inactive)	103% (inactive)	71.7% (inactive)	41% (inactive)	75.4% (inactive)	56.6% (inactive)	28.7% (inactive)
COC(=O)C1=COC(C)C2C[n+]3ccc4c([nH]c5ccccc54)c3CC12 (centres undefined)	103% (inactive) and 88.6% (inactive)	87.1% (inactive) and 71.2% (inactive)	107% (inactive) and 95.9% (inactive)	94.7% (inactive) and 88.3% (inactive)	113% (inactive) and 95.1% (inactive)	92.2% (inactive) and 75.9% (inactive)	99.2% (inactive) and 76.1% (inactive)	103% (inactive) and 76.7% (inactive)	102% (inactive) and 107% (inactive)	106% (inactive) and 99.7% (inactive)	112% (inactive) and 108% (inactive)	93.7% (inactive) and 85.2% (inactive)	105% (inactive) and 93.8% (inactive)	101% (inactive) and 73.2% (inactive)	112% (inactive)	99.1% (inactive) and 96.2% (inactive)	102% (inactive) and 90.8% (inactive)	105% (inactive)	106% (inactive) and 95.1% (inactive)	107% (inactive) and 94% (inactive)
NC(=O)SCC(=O)NNc1ccccc1	112% (inactive)	93.1% (inactive)	94.8% (inactive)	93.8% (inactive)	98.8% (inactive)	92.2% (inactive)	85.2% (inactive)	85.3% (inactive)	108% (inactive)	100% (inactive)	99.6% (inactive)	101% (inactive)	–	89.2% (inactive)	112% (inactive)	92.8% (inactive)	94.6% (inactive)	103% (inactive)	91.6% (inactive)	102% (inactive)
COC1OCC(O)C(O)C1O (centres undefined)	98.3% (inactive)	108% (inactive)	99.8% (inactive)	102% (inactive)	104% (inactive)	103% (inactive)	97.5% (inactive)	101% (inactive)	101% (inactive)	107% (inactive)	105% (inactive)	104% (inactive)	103% (inactive)	110% (inactive)	106% (inactive)	98.4% (inactive)	105% (inactive)	107% (inactive)	–	101% (inactive)
Nc1nc(=S)c2ncn(C3OC(CO)C(O)C3O)c2[nH]1 (centres undefined)	102% (inactive) and 25.8% (inactive)	113% (inactive) and 35.5% (inactive)	128% (inactive) and 64.3% (inactive)	106% (inactive) and 35.4% (inactive)	120% (inactive) and 9.3% (active)	29.5% (inactive)	96.7% (inactive) and -12% (active)	92.9% (inactive) and 27.9% (inactive)	103% (inactive) and 22.2% (inactive)	155% (inactive) and 12.4% (inactive)	108% (inactive) and 23.2% (inactive)	108% (inactive)	170% (inactive) and 15% (inactive)	105% (inactive) and 26.1% (inactive)	108% (inactive) and -8.38% (active)	101% (inactive) and 34.5% (inactive)	109% (inactive) and 18.3% (inactive)	107% (inactive) and 22.3% (inactive)	98.9% (inactive) and 31.5% (inactive)	109% (inactive) and 15.5% (inactive)
O=C1NC(=O)c2cc([N+](=O)[O-])ccc21	105% (inactive)	97.7% (inactive)	99% (inactive)	101% (inactive)	105% (inactive)	82.3% (inactive)	102% (inactive)	107% (inactive)	112% (inactive)	111% (inactive)	112% (inactive)	119% (inactive)	106% (inactive)	107% (inactive)	108% (inactive)	106% (inactive)	101% (inactive)	101% (inactive)	104% (inactive)	118% (inactive)
C[n+]1c2cc(N)ccc2cc2ccc(N)cc21	–	-14.9% (active) [middle of 4 runs]	–	–	–	43.9% (inactive) and 8.02% (active) and -29.2% (active)	–	–	–	–	–	–	-62% (active) and -11.9% (active) and -51.7% (active)	14.5% (inactive) [middle of 4 runs]	-34.2% (active) and 5.66% (active) and -8.06% (active)	–	–	10.8% (inactive) and 19.8% (inactive) and -3.57% (active)	–	–
